Source: PubChem
FEN1 inh: qHTS Assay for the Inhibitors of Human Flap endonuclease 1 (FEN1). P39748. hit rate 0.35% among 390,000. Potency, µM (highest dose often 114 µM), for the others: top-dose activity change, negative = inhibition, usual class: inhibitors. Recombinant FEN1 flap cleavage, fluorescence, 15 min; note: potency is the fitted concentration of half-maximal effect; % is set by controls: 0 for no effect and ±100 for the full control effect; nearly all actives have a fitted effect of over 65% in size
Target sequence (P39748 whole entry, looked up): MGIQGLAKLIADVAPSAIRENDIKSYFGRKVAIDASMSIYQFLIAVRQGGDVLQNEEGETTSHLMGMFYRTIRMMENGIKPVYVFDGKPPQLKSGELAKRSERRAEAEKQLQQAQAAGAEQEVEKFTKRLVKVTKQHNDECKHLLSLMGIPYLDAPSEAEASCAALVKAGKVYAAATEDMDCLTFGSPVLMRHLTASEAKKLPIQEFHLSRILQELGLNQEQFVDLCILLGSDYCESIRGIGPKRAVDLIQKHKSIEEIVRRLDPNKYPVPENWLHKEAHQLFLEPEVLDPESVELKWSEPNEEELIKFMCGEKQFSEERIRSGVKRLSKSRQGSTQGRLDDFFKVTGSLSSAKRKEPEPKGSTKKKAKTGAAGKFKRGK
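Quantitative HTS format: each compound was titrated, incubated with 10 nM nuclease for 15 min at room temperature, then challenged with flap substrate at 50 nM final. Signal change over 15 min gave concentration–effect curves.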
Pol eta inh-1: qHTS for Inhibitors of Polymerase Eta; recombinant Pol eta, fluorescent DNA replication assay; Potency, µM (highest dose often 114 µM), without a hit: at the top dose activity change, negative = inhibition, actives largely listed as inhibitors; hit rate 1.2% among 390,000; AID 588591, 2011; note: potency is the fitted concentration of half-maximal effect; % is set by controls: 0 for no effect and ±100 for the full control effect
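Pol eta at 10 nM preincubated with compounds 15 min at room temperature; reaction started with fluorescent substrate (50 nM final) and read kinetically at 0 and 10 min.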
WRN inhibitor: qHTS for Inhibitors of WRN Helicase | Bifunctional 3'-5' exonuclease/ATP-dependent helicase WRN (Homo sapiens), Q14191 | WRN helicase unwinding, fluorescent forked duplex, kinetic | Potency, µM (series often up to 114 µM), for the others: top-dose activity change, negative = inhibition, actives largely listed as inhibitors | hit rate 0.46% among 360,000; note: potency is the fitted concentration of half-maximal effect; % is set by controls: 0 for no effect and ±100 for the full control effect; nearly all actives have a fitted effect of over 55% in size
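WRN at 20 nM final was preincubated with compound for 15 min at room temperature; reaction started with 100 nM forked duplex oligonucleotide carrying fluorophore and quencher plus 2 mM ATP (final). Unwinding followed kinetically by red fluorescence (ex 525/em 598 nm).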
POLI inh: qHTS for Inhibitors of Polymerase Iota; DNA polymerase iota (Homo sapiens), Q9UNA4; Pol iota fluorescent replication assay, 10 min; Potency, µM (top dose mostly 115 µM), inactives show top-dose activity, negative = inhibition, actives largely listed as inhibitors; hit rate 1% among 390,000; AID 588590, 2011; note: potency is the fitted concentration of half-maximal effect
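Fluorescent replication assay read twice, at 0 min and 10 min after adding 50 nM (final) substrate. Enzyme (10 nM) and compounds were first incubated 15 min at room temperature; enzyme-free buffer wells were negative controls.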
POLB inh: qHTS Assay for Inhibitors of DNA Polymerase Beta; Potency, µM (top dose mostly 114 µM), for inactives: top-dose activity change, negative = inhibition, most hits filed as inhibitors; Pol beta primer extension/strand displacement, fluorescence kinetic; hit rate 1.3% among 340,000; P06746; note: potency is the fitted concentration of half-maximal effect; % is set by controls: 0 for no effect and ±100 for the full control effect
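Curves were derived by four-parameter Hill fits of normalized qHTS data. The kinetic fluorescent primer-extension read was taken at 0 and 10 min after 50 nM substrate, following a 15 min room-temperature preincubation of 10 nM enzyme with compounds.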
Pol kappa inh-1: qHTS for Inhibitors of Polymerase Kappa | DNA polymerase kappa (Homo sapiens), Q9UBT6 | purified Pol kappa, fluorescent DNA synthesis assay, 10 min | Potency, µM (top dose mostly 107 µM), without a hit: at the highest dose activity, negative = inhibition, actives largely listed as inhibitors | hit rate 0.53% among 400,000 | AID 588579, 2011; note: potency is the fitted concentration of half-maximal effect; % is set by controls: 0 for no effect and ±100 for the full control effect
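Activity was followed as the change in fluorescence between reads at 0 and 10 min after starting the reaction with 50 nM substrate. Beforehand, 10 nM polymerase had been preincubated with compound for 15 min at room temperature.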
GALK confirm: Confirmation Assay for Inhibitors of Human Galactokinase (GALK) | shares compounds with Pol eta inh-1 | purified GALK, Kinase-Glo ATP depletion luminescence | Potency, µM (titrated, usually from 115 µM), for inactives: at the top dose activity, negative = inhibition, usual class: inhibitors | hit rate 70% among 150 | AID 2015, 2009
GALK redox cs: Confirmatory Assay for Inhibitors of Human Galactokinase (GALK): Phenol-HRP redox assay counterscreen | hit rate 40% among 150 | AID 2035, 2009 | shares compounds with Pol eta inh-1 | Potency, µM (top dose mostly 115 µM), without a hit: top-dose activity change, negative = H2O2 signal, hits mostly inhibitors | Phenol red-HRP H2O2 redox cycling, absorbance 600 nm
HEK293 tox: Secondary Assay for Inhibitors of Human Galactokinase (GALK): HEK-293 Cell Viability Assay; shares compounds with Pol eta inh-1; HEK-293 viability, ATP luminescence (CellTiter-Glo), 24/48 h; Potency, µM (highest dose often 46.1 µM), for inactives: top-dose activity change, negative = cytotoxicity, usual class: inhibitors; hit rate 10% among 170; note: potency is the fitted concentration of half-maximal effect; % is set by controls: 0 for no effect and ±100 for the full control effect
Pol kappa inh-2: qHTS for Inhibitors of Polymerase Kappa: Confirmatory Assay for Cherry-picked Compounds; AID 720501, 2013; hit rate 76% among 920; purified Pol-kappa, fluorescent strand-displacement substrate; Potency, µM, most hits filed as inhibitors; shares compounds with Pol eta inh-1; note: potency is the fitted concentration of half-maximal effect
Pol eta inh-2: qHTS for Inhibitors of Polymerase Eta: Confirmatory Assay for Cherry-picked Compounds; shares compounds with Pol eta inh-1; Pol eta primer extension, TAMRA/BHQ fluorescence, 10 min; Potency, µM, actives largely listed as inhibitors; hit rate 64% among 2,600; note: potency is the fitted concentration of half-maximal effect
An asterisk follows results filed as active; u = inconclusive; x = no result shown; [ ] = another dose, or the depositor's remark. This is a sample that favours compounds with a hit; in the whole collection about 2.4% have one here. Calls come from the whole dose curve; as a rule, active = well fitted curve in the direction sought with a large enough effect; inconclusive = small, poorly fitted or top-dose-only effect, or another doubt; inactive = no such curve, though single readings can be large; an effect the other way counts as inactive or inconclusive.

SMILES	FEN1 inh	Pol eta inh-1	WRN inhibitor	POLI inh	POLB inh	Pol kappa inh-1	Pol kappa inh-2	Pol eta inh-2	others
COc1ccc(/C=C2\SC(=Nc3ccccc3Cl)NC2=O)c(OC)c1	x	-18%	2%	x	x	x	x	x
Cc1cc(C)cc(NC(=O)C(=O)NCC(c2ccc3c(c2)OCO3)N2CCOCC2)c1 (stereo not drawn)	10%	-19%	x	17%	-10%	-3%[60.1 µM]	x	x
Cc1cc(/C=C2\SC(=S)NC2=O)c(C)n1-c1ccc(O)cc1	-3%	50µM*	u	u	50µM*	u	u	x
O=Nc1c(O)ccc2cc(S(=O)(=O)O)ccc12	u	14µM*	-7%[11.6 µM]	18µM*	x	u	17*	30*
O=C1NC(=O)/C(=C\c2ccc(OCc3cccc(C(=O)O)c3)c(Cl)c2)N1	4%	-13%	-27%	81%	-1%	-4%	x	x
Cc1ccnc(NC(=O)COC(=O)c2ccc(F)cc2F)n1	16%	45µM*	-21%	u	1%	-44%	x	u
Oc1c(C=Nc2ccc(Cl)cn2)sc2ccccc12	0%	-22%	-1%	-3%	-27%	-3%	x	x
Cc1[nH][nH]c(=O)c1C(c1ccc(-c2cccc(Cl)c2)o1)c1c(C)[nH][nH]c1=O	-17%	79µM*	-30%	2.8µM*	4%	0%	x	x	GALK confirm=53µM*;GALK redox cs=6.7µM*;HEK293 tox=-5%
CCOC(=O)c1ccc(NC2=CC(=O)C(=O)c3ccccc32)cc1	-9%	35µM*	-26%[57.1 µM]	u	3%	-6%	x	u
Cc1nc2ccccc2n2c(O)c(CC(=O)O)cc12	u	79µM*	u	u	u	u	67*	u
N#Cc1cc2c(OCC(O)CN3CCN(C(c4ccccc4)c4ccccc4)CC3)cccc2[nH]1 (stereo not drawn)	x	x	x	x	x	-2%[19.4 µM]	x	x
CCOC(=O)c1cc(-c2ccc(/C=C3/C(=O)N(c4ccc(C(=O)O)cc4)N=C3C)o2)ccc1Cl	-21%	18µM*	-23%[11.6 µM]	1.4µM*	-13%	u	x	x	GALK confirm=21µM*;GALK redox cs=12µM*;HEK293 tox=14%
Cc1cc(C)n(CC(=O)NC2C(=O)N3C(C(=O)O)=C(CSc4nnc(C)s4)CSC23)n1 (stereo not drawn)	0%	22µM*	-9%[11.6 µM]	-14%	u	-15%	x	u
O=C(Nc1ccc(S(=O)(=O)Nc2ncccn2)cc1)C12CC3CC(CC(Cl)(C3)C1)C2	4%	18µM*	-11%[11.6 µM]	u	x	u	17*	30*
CSc1ccc(/C=C2\C(=N)N3N=C(CC(=O)N4CCCCC4)SC3=NC2=O)cc1	-19%	45µM*	-6%[11.6 µM]	u	u	89µM*	67*	x
Cc1ccc(OCc2ccoc2C(=O)O)cc1C	-13%	7.1µM*	-34%[57.1 µM]	u	18µM*	u	x	u
O=C(CSc1nc2ccccc2c(=O)n1-c1ccccc1)NC(=O)CN1CCCC1=O	-2%	45µM*	-4%[11.6 µM]	u	13µM*	u	x	u
COc1cc(/C=C/C(=O)O)cc(S(=O)(=O)NNC(=O)c2cc(C)oc2C)c1OC	8%	18µM*	-28%	22µM*	x	u	x	u
CC(C(=O)c1ccccc1)[n+]1cccc(Cl)c1 (stereo not drawn)	-11%	x	x	8%	x	-8%	x	x
O=C(CSc1nc2ccccc2c(=O)n1-c1ccccc1)N1CCC1	-7%	-21%	-3%	24%	2%	-3%	x	x
O=c1[nH]c(/C=C\c2ccc(O)c(O)c2)nc(O)c1[N+](=O)[O-]	u	u	u	u	25µM*	u	17*	76*
CCOc1ccc(CNC(=O)Cn2ncc3c(=O)oc4ccc(C)cc4c32)cc1	-5%	-12%	x	29%	23%	-2%	x	x
Cc1ccc(S(=O)(=O)N2CCCCC2)cc1C(=O)Nc1cccnc1	-2%	18µM*	-3%[11.6 µM]	50µM*	32µM*	-42%	x	76*
O=[N+]([O-])c1ccc2c(c1)/C(=C/c1ccc(C=S)cc1)C=C2	-10%	x	x	10%	x	-23%	x	x
O=C(CN1C(=O)c2cccnc2Sc2ccccc21)Nc1cc(F)ccc1F	-1%	-5%	x	9%	-11%	-7%	x	x
SMILES	FEN1 inh	Pol eta inh-1	WRN inhibitor	POLI inh	POLB inh	Pol kappa inh-1	Pol kappa inh-2	Pol eta inh-2	others
Cc1ccc2cc3c(N)nn(C(=O)c4cccc(F)c4)c3nc2c1	-4%	-17%	x	30%	-26%	-13%	x	x
COC(=O)[C@@H]1C[C@]2(Br)c3ccccc3N(S(=O)(=O)c3ccccc3)[C@@H]2N1C(=O)OC	3%	-12%	0%	-16%	x	3%	x	x
CCOC(=O)N/N=C\C=C\c1ccco1	-8%	79µM*	-5%[11.6 µM]	u	u	-37%	x	76*
CC(=O)OCC(NC(=O)C(COCc1ccccc1)NC(=O)OC(C)(C)C)C1OC(n2cc(F)c(=O)[nH]c2=O)C(OC(C)=O)C1OC(C)=O (stereo not drawn)	1%	x	x	29%	x	-21%	x	x
CCC1CCCCC1	x	x	x	x	x	14%[60.1 µM]	x	x
COCCCn1c(=O)/c(=C\c2ccccc2OC(C)C)s/c1=C(/C#N)C(=O)Nc1ccc(C(=O)O)cc1	u	u	u	u	1%	-28%	x	43*
